Targets with a hit are over-represented here; the source holds about 7,900 in all. About 0.6% of all pairs of compound and target were hits. A number with no mark means an inactive call.

Chain of UniProt Q9UHX1 (Q9UHX1 whole entry, looked up): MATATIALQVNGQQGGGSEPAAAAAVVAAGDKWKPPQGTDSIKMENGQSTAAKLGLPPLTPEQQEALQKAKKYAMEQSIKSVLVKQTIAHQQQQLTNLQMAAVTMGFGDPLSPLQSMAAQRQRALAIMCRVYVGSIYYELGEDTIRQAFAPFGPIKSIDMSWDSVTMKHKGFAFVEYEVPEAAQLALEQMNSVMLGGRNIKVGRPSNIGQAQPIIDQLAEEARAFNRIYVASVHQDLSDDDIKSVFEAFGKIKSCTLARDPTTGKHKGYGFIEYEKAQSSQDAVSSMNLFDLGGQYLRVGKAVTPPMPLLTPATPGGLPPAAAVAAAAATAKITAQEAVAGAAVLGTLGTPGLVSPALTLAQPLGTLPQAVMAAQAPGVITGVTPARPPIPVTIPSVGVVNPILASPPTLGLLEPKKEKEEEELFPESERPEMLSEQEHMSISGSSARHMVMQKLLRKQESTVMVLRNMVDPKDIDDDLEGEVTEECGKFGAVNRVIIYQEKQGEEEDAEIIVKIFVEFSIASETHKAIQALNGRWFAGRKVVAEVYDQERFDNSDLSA
Chain of UniProt Q14671 (Q14671 whole entry, looked up): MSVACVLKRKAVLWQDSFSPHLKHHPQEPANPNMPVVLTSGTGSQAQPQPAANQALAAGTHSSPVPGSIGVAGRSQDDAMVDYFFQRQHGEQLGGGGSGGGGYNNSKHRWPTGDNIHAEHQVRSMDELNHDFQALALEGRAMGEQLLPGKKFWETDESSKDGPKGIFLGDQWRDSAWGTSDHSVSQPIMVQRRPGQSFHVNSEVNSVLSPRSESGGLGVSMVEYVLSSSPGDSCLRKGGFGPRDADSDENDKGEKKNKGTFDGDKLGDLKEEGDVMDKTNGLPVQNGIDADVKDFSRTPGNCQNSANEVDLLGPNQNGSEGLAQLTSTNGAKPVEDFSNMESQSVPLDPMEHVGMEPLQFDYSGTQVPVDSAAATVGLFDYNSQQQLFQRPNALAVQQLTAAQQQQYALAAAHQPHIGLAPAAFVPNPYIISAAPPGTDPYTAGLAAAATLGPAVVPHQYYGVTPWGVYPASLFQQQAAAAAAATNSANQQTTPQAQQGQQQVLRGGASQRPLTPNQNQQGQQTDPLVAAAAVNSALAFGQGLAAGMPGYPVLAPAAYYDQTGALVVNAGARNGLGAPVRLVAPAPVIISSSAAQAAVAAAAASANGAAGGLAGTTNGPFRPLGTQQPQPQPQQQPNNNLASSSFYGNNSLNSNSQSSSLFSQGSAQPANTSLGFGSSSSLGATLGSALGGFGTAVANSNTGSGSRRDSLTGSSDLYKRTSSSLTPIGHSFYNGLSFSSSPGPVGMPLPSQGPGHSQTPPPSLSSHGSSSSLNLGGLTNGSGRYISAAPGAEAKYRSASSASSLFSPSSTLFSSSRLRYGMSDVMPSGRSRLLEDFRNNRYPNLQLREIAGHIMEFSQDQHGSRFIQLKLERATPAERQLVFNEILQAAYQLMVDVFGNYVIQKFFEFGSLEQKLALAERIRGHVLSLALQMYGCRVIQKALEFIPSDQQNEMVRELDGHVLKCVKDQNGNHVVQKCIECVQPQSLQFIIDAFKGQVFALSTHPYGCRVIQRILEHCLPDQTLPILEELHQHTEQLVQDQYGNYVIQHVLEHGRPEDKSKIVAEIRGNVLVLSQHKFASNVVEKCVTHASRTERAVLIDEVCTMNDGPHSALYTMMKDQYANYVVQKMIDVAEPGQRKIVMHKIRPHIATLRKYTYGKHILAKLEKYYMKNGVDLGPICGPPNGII
Chain of UniProt Q9NYI0 (Q9NYI0 whole entry, looked up): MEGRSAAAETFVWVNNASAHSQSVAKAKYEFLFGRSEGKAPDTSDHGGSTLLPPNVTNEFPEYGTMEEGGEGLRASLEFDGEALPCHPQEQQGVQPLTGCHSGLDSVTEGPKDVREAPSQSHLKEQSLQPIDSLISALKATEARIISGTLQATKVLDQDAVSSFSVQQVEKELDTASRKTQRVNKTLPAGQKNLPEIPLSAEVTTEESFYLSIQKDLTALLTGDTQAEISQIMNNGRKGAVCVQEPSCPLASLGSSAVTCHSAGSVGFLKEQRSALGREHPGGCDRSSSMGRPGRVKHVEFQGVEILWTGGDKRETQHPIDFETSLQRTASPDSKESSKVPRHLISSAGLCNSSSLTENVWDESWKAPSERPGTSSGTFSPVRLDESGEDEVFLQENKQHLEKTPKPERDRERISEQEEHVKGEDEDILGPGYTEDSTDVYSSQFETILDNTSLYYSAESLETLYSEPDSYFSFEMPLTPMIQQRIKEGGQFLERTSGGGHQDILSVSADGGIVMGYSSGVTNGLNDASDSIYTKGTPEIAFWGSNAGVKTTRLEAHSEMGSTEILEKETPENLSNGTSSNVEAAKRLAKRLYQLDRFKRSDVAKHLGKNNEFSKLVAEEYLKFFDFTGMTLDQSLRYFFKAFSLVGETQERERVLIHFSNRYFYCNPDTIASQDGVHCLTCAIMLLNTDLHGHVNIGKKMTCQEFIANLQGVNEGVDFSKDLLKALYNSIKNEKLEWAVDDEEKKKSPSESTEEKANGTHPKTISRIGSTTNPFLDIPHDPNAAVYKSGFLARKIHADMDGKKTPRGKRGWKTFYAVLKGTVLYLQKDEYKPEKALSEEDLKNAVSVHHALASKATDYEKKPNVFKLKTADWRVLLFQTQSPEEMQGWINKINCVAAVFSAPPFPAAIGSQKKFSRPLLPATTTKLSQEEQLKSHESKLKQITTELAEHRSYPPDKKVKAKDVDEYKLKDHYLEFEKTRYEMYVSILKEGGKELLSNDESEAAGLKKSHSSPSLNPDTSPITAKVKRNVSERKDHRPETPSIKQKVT
Chain of UniProt P14618 (P14618 whole entry, looked up): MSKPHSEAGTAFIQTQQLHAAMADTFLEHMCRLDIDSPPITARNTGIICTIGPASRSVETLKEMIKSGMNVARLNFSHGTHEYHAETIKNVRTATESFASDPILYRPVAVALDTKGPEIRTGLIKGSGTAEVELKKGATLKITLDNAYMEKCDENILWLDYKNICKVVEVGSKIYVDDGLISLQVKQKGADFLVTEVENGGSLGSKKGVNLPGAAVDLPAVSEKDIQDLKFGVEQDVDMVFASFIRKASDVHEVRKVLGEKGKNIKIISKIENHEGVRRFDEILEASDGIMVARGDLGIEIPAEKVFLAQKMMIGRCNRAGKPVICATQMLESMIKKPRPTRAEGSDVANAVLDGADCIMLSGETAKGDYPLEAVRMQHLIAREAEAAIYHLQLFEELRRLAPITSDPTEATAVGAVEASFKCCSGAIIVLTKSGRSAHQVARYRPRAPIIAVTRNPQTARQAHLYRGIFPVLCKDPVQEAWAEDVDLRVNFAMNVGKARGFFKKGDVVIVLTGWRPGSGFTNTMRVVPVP
Chain of UniProt Q15126 (Q15126 whole entry, looked up): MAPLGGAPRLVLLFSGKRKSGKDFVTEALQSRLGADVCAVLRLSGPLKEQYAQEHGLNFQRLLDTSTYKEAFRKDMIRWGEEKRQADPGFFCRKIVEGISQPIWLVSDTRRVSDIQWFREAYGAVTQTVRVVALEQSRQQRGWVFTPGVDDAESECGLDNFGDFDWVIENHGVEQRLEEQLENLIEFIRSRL
Chain of UniProt O94913 (O94913 whole entry, looked up): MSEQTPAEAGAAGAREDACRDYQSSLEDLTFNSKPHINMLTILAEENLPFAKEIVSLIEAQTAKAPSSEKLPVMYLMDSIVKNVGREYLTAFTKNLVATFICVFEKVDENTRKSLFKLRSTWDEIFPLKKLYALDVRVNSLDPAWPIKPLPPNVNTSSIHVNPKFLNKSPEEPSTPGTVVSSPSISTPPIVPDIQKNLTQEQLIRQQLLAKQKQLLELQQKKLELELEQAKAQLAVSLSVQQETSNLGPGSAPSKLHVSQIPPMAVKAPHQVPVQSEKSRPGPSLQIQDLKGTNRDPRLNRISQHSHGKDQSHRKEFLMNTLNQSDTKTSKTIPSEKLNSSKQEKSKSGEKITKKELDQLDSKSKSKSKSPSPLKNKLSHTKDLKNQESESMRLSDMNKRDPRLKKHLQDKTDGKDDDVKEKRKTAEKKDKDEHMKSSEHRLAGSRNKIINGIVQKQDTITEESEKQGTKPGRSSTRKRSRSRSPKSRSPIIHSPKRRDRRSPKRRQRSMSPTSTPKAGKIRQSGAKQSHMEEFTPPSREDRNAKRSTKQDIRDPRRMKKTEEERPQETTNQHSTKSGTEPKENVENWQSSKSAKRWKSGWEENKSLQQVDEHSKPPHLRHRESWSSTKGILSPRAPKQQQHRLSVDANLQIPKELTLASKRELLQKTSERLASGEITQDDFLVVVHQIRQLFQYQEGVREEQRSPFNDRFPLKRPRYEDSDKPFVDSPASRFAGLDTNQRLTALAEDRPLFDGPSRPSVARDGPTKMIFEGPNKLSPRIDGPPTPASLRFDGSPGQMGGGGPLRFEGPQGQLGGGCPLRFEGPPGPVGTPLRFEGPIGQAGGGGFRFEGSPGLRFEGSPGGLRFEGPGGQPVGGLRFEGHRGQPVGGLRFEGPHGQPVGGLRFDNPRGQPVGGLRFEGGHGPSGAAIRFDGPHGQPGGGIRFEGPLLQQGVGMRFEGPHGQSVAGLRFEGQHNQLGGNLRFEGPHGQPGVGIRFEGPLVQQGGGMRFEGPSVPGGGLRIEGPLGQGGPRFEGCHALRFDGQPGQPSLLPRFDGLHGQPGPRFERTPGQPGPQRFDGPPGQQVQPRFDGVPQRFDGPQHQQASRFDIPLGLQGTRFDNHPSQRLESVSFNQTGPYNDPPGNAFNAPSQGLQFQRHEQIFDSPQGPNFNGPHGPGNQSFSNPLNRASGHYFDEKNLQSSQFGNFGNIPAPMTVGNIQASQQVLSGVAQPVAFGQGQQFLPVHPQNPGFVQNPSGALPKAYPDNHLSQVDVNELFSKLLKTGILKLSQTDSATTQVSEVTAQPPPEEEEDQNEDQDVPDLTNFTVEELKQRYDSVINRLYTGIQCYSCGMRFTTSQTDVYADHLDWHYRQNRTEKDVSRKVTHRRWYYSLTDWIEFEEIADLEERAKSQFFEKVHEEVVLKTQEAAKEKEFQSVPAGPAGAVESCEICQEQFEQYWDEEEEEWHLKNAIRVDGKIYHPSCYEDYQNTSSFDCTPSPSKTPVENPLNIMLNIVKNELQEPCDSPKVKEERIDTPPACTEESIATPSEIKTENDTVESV

Compound in one assay: COC1=CC=C(C=C1)CN2C=CC3=C2C=C(C=C3)C(=O)NO
The assay is described as follows: log2 fold change, soluble protein after heating vs DMSO (PISA); higher = thermal stabilisation; K562 cells, 10 uM, 30 min; active = over 0.2 and 3.5 SD of the protein, either way, in both replicates (recomputed). The method in brief:
(§1)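 K562 cells at 2×10^6 cells/mL were exposed to 10 μM compound for 30 min, then aliquots were heated for 3 min across 48°C-58°C, pooled, and extracted in PBS containing 0.5% NP-40 at 4°C. The supernatant after 21,000xg for 90 min was taken as soluble protein and measured by TMTpro 16plex LC-MS/MS with channel sums equalised. Thermal stability is reported relative to control samples, with values from duplicates. Fold changes are given on a log2 scale.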
With PSMC3 (UniProt E9PLG2), the log2 fold change is -0.612.
For PDE4DIP (UniProt E9PS60), the log2 fold change was 0.
As to PCBP2 (UniProt F8VZX2), the log2 fold change was 0.03.
The same measure, in the same setting: with PDE4A (UniProt P27815) the figure was -0.442; with PSMA3 (UniProt H0YJ03), 0.362; with PUM1 (UniProt Q14671), -0.029.
Take PHLDB1 isoform 2 (UniProt Q86UU1): the log2 fold change is 0.
Consider PKM isoform 2 (UniProt P14618), for which the log2 fold change was 0.141.
On the same count and under the same terms, next, PIGH (UniProt Q14442): -0.029.
Turning to PPP2R5C isoform 2 (UniProt Q13362), the log2 fold change is 0.159.
For PSD3 (UniProt Q9NYI0), the log2 fold change is -0.003.
Take PIAS4 (UniProt Q8N2W9): the log2 fold change is 0.049.
The same measure, in the same setting: next, PSMD8 (UniProt K7ERW6): -0.188; PCF11 (UniProt O94913): -0.169.
Regarding POLR2E (UniProt P19388), the log2 fold change was 0.095.
Regarding PSMA3 (UniProt G3V4X5), the log2 fold change is -0.122.
For the target PTEN isoform 2 (UniProt P60484), the log2 fold change is 0.081.
Same read-out and setting: with PHC3 isoform 7 (UniProt Q8NDX5) the figure was 0.287.

Compound in a further assay: CON(C)C(=O)N1N=C(c2cc(F)ccc2F)S[C@@]1(CCCN)c1ccccc1 [filanesib]
The description is as above. The method in brief: as §1
As to PMVK (UniProt Q15126), the log2 fold change was 0.198.
Turning to PSMC3 (UniProt E9PLG2), the log2 fold change was 0.17.
For the target PPP1R12C (UniProt Q9BZL4), the log2 fold change was 0.066.
Consider PRKD2 (UniProt M0R346), for which the log2 fold change is 0.038.
Consider PKM isoform 2 (UniProt P14618), for which the log2 fold change was 0.04.
The same measure, in the same setting: with POLB (UniProt P06746) the figure was -0.155; with PEX5 isoform 4 (UniProt P50542), 0.064; with PTPA (UniProt A6PVN8), 0.019.
As to PHC3 isoform 7 (UniProt Q8NDX5), the log2 fold change was -0.029.

Compound in a further assay: CO[C@H]1C[C@@H]2CC[C@@H](C)[C@@](O)(O2)C(=O)C(=O)N2CCCC[C@H]2C(=O)O[C@H]([C@H](C)C[C@@H]2CC[C@H](n3cnnn3)[C@H](OC)C2)CC(=O)[C@H](C)/C=C(\C)[C@@H](O)[C@@H](OC)C(=O)[C@H](C)C[C@H](C)/C=C/C=C/C=C/1C [zotarolimus]
Described as above. The method in brief: as §1
On to PMVK (UniProt Q15126), for which the log2 fold change was 0.083.
Turning to PSMC1 (UniProt G3V4X1), the log2 fold change was -0.045.
Take PDE4DIP (UniProt E9PS60): the log2 fold change is -0.032.
PCBP2 (UniProt F8VZX2): the log2 fold change was 0.158.
On to PDE4A (UniProt P27815), for which the log2 fold change was 0.07.
The same measure, in the same setting: with PSMA3 (UniProt H0YJ03) the figure was -0.004; with PRR14L (UniProt Q5THK1), -0.083; with PUM1 (UniProt Q14671), -0.076.
Consider PHLDB1 isoform 2 (UniProt Q86UU1), for which the log2 fold change is 0.014.
With PIGH (UniProt Q14442), the log2 fold change was 0.031.
On the same count and under the same terms, next, POLB (UniProt P06746): 0.215.
On the same count and under the same terms, with PEX5 isoform 4 (UniProt P50542) the figure was -0.048.
Still for that read-out and setting: next, PTPA (UniProt A6PVN8): -0.143; PSD3 (UniProt Q9NYI0): 0.074; PSMD8 (UniProt K7EK21): -0.174.
Take PCF11 (UniProt O94913): the log2 fold change is -0.119.
Take POLR2E (UniProt P19388): the log2 fold change is -0.065.
PUF60 isoform 2 (UniProt Q9UHX1): the log2 fold change is 0.18.
Take PHC3 isoform 7 (UniProt Q8NDX5): the log2 fold change is 0.001.

Compound in a further assay: COc1cc(C(=O)O)ccc1NC(=O)[C@@H]1N[C@@H](CC(C)(C)C)[C@](C#N)(c2ccc(Cl)cc2F)[C@H]1c1cccc(Cl)c1F [idasanutlin]
Described as above. The method in brief:
as §1
Regarding PMVK (UniProt Q15126), the log2 fold change is 0.064.
Regarding PDE4A (UniProt P27815), the log2 fold change is 0.098.
Still for that read-out and setting: with PSMA3 (UniProt H0YJ03) the figure was 0.009; with PRR14L (UniProt Q5THK1), 0; with PUM1 (UniProt Q14671), 0.037.
On to PHLDB1 isoform 2 (UniProt Q86UU1), for which the log2 fold change was -0.033.
On the same count and under the same terms, with PKM isoform 2 (UniProt P14618) the figure was -0.049; with PIGH (UniProt Q14442), -0.127.
Regarding PEX5 isoform 4 (UniProt P50542), the log2 fold change is -0.15.
Regarding PPP2R5B (UniProt Q15173), the log2 fold change is -0.065.
As to PTPA (UniProt A6PVN8), the log2 fold change was 0.09.
With PSD3 (UniProt Q9NYI0), the log2 fold change is 0.015.
For PCF11 (UniProt O94913), the log2 fold change was -0.097.
With POLR2E (UniProt P19388), the log2 fold change is -0.061.
On the same count and under the same terms, with PUF60 isoform 2 (UniProt Q9UHX1) the figure was -0.042.

Compound in the next assay: COc1cc(Nc2ncc3c(n2)-c2ccc(Cl)cc2C(c2c(F)cccc2OC)=NC3)ccc1C(=O)O [alisertib]
The assay is described as above. The method in brief: as §1
In the case of PMVK (UniProt Q15126), the log2 fold change was 0.047.
On to PSMC3 (UniProt E9PLG2), for which the log2 fold change was 0.071.
PPP1R12C (UniProt Q9BZL4): the log2 fold change was 0.071.
As to PCBP2 (UniProt F8VZX2), the log2 fold change was -0.04.
Take PHLDB1 isoform 2 (UniProt Q86UU1): the log2 fold change is -0.098.
Still for that read-out and setting: next, PKM isoform 2 (UniProt P14618): -0.139.
Still for that read-out and setting: next, PIGH (UniProt Q14442): 0.003; PPP2R5C isoform 2 (UniProt Q13362): 0.005.
For PPP2R5B (UniProt Q15173), the log2 fold change is 0.088.
As for PTPA (UniProt A6PVN8), the log2 fold change is -0.383.
For the target PHRF1 (UniProt Q9P1Y6), the log2 fold change was -0.001.
On to PRKX (UniProt P51817), for which the log2 fold change is 0.014.
Take PSD3 (UniProt Q9NYI0): the log2 fold change was -0.003.
For PIAS4 (UniProt Q8N2W9), the log2 fold change is -0.566.
Take PCNX1 (UniProt Q96RV3): the log2 fold change was -0.059.
On to PCF11 (UniProt O94913), for which the log2 fold change was 0.015.
With PMS2CL (UniProt Q68D20), the log2 fold change was -0.254.
Same read-out and setting: next, POLR2E (UniProt P19388): -0.21; PIM1 isoform 2 (UniProt P11309): 0.267; PUF60 isoform 2 (UniProt Q9UHX1): -0.203.
The same measure, in the same setting: next, PHC3 isoform 7 (UniProt Q8NDX5): -0.121.

The values above are taken from the supplement of paper PMC10849652.
